# Laboratory results: the supplement of paper PMC9135407
# Structures can show the parent of a compound that is named as a salt. Out of some 5,800 compounds screened, about 620 (11%) showed activity. The sample holds actives, similar compounds and a random draw of the others, so the mix is not that of the screen. Values without a mark were called inactive.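 Rule for the calls: active = score above a cut-off or among the top three wells of a plate; in these data no inactive exceeds 0.85.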
# System: primary human hepatic stellate cells (donor 1)
# Experiment: scaled lipid accumulation score (0 = DMSO-like, 1 = nortriptyline-like); higher = stronger HSC inactivation (lipid re-accumulation), active = hit call of the paper
# Settings: 48 h
# [1] = library stock concentration: 3.33 mM
# [2] = library stock concentration: 10 mM
# [3] = library stock concentration: 80 uM
# [4] = library stock concentration: 400 uM
# [5] = library stock concentration: 2 mM
# [6] = library stock concentration: 1 mM
smiles,measurement,setting,value
COc1c2ccoc2nc2c(OC)c(OCC(O)C(C)(C)O)ccc12 (stereo unspecified) [Evoxine],scaled lipid accumulation score,,≤ 0
COc1ccc(CCN(C)CCCC(C#N)(c2ccc(OC)c(OC)c2)C(C)C)cc1OC (stereo unspecified) [Verapamyl hydrochloride],scaled lipid accumulation score,,0.545
COc1ccc(CCN(C)CCCC(C#N)(c2ccc(OC)c(OC)c2)C(C)C)cc1OC (stereo unspecified) [Verapamil HCl],scaled lipid accumulation score,[1],0.332
same,scaled lipid accumulation score,[2],0.536
COc1ccc(CCN(C)CCCC(C#N)(c2ccc(OC)c(OC)c2)C(C)C)cc1OC (stereo unspecified) [Verapamil],scaled lipid accumulation score,library stock concentration: 4.4 mM,0.416
COc1ccc(CCN(C)CCCC(C#N)(c2ccc(OC)c(OC)c2)C(C)C)cc1OC (stereo unspecified) [Verapamil hydrochloride],scaled lipid accumulation score,[2],0.587
O=C(O)Cc1c2ccccc2n2c1[nH]c(=O)c1ccccc12,scaled lipid accumulation score,[3],≤ -0.001
same,scaled lipid accumulation score,[4],≤ -0.001
same,scaled lipid accumulation score,[5],≤ -0.001
same,scaled lipid accumulation score,[2],≤ -0.001
CCCCC[C@H](O)/C=C/[C@H]1C(=O)C[C@H](O)[C@@H]1C/C=C\CCCC(=O)OC [Prostaglandin D2 methyl ester],scaled lipid accumulation score,[6],≤ 0
CNCc1cc(-c2ccccc2F)n(S(=O)(=O)c2cccnc2)c1,scaled lipid accumulation score,[1],0.046
same,scaled lipid accumulation score,[2],0.471
CC(C)=CCC/C(C)=C/CC/C(C)=C/CC[C@]1(C)CCc2c(C)c(O)c(C)c(C)c2O1 [.alpha.-Tocotrienol],scaled lipid accumulation score,[6],0.026
CCCc1c(OCC(O)COc2ccc3c(=O)cc(C(=O)O)oc3c2CCC)ccc(C(C)=O)c1O (stereo unspecified),scaled lipid accumulation score,[2],≤ -0.001
c1ccc2[nH]cnc2c1 [DRB (Benzimidazole)],scaled lipid accumulation score,library stock concentration: 15.7 mM,0.081
Clc1ccc(C2(c3ccc(-c4cn[nH]c4)cc3)CCNCC2)cc1 [listing 1 of 3 here],scaled lipid accumulation score,[3],0.375
same,scaled lipid accumulation score,[4],0.622
same,scaled lipid accumulation score,[2],0.425
Clc1ccc(C2(c3ccc(-c4cn[nH]c4)cc3)CCNCC2)cc1 [listing 2 of 3 here],scaled lipid accumulation score,[5],0.95 (active)
same,scaled lipid accumulation score,[2],1.16 (active)
Clc1ccc(C2(c3ccc(-c4cn[nH]c4)cc3)CCNCC2)cc1 [listing 3 of 3 here],scaled lipid accumulation score,[1],1.22 (active)
C[n+]1ccccc1C=NO [Pralidoxime mesylate],scaled lipid accumulation score,[2],0.016
O=C1C2CC3CC1CC(O)(C3)C2,scaled lipid accumulation score,[2],0.163
"N[C@H](C(=O)O)[C@H]1C[C@@H]1C(=O)O [(2S,1'S,2'S)-2-(carboxycyclopropyl)glycine]",scaled lipid accumulation score,[2],0.17
CCO/C(O)=C1\C(COCCN)=NC(C)=C(C(=O)OC)C1c1ccccc1Cl (stereo unspecified),scaled lipid accumulation score,[2],1.38 (active)
CCOC(=O)C1=C(COCCN)NC(C)=C(C(=O)OC)C1c1ccccc1Cl (stereo unspecified) [Amlodipine besylate],scaled lipid accumulation score,library stock concentration: 3.5 mM,≤ 0
CCO/C(O)=C1\C(C)=NC(c2ccccc2)=C(C(=O)OCc2ccc([N+](=O)[O-])cc2)C1C#Cc1ccccc1 (stereo unspecified),scaled lipid accumulation score,[2],≤ 0
COC(=O)C1=C(C)NC(C)=C(C(=O)OCCSc2ccccc2)C1C (stereo unspecified),scaled lipid accumulation score,[2],0.111
same,scaled lipid accumulation score,library stock concentration: 13.8 mM,0.203
CCOC(=O)C1=C(COCCN)NC(C)=C(C(=O)OC)C1c1ccccc1Cl (stereo unspecified) [Amlodipine],scaled lipid accumulation score,[1],0.492
same,scaled lipid accumulation score,library stock concentration: 4.9 mM,≤ -0.006
same,scaled lipid accumulation score,[2],0.33
CCOC(=O)C1=C(C)NC(C)=C(C(=O)OC)C1c1cccc(Cl)c1Cl (stereo unspecified) [Felodipine] [listing 1 of 2 here],scaled lipid accumulation score,,0.05
same,scaled lipid accumulation score,[1],≤ 0
same,scaled lipid accumulation score,library stock concentration: 5.2 mM,0.028
same,scaled lipid accumulation score,[2],≤ 0
CCOC(=O)C1=C(COCCN)NC(C)=C(C(=O)OC)C1c1ccccc1Cl.O=S(=O)(O)c1ccccc1 (stereo unspecified) [Amlodipine besylate],scaled lipid accumulation score,[2],1.02 (active)
CCCC(=O)OCOC(=O)C1=C(C)NC(C)=C(C(=O)OC)C1c1cccc(Cl)c1Cl (stereo unspecified) [Clevidipine Butyrate],scaled lipid accumulation score,[1],≤ 0
same,scaled lipid accumulation score,[2],≤ 0
CCOC(=O)C1=C(C)NC(C)=C(C(=O)OC)C1c1cccc(Cl)c1Cl (stereo unspecified) [Felodipine] [listing 2 of 2 here],scaled lipid accumulation score,[2],0.931 (active)
